Cycloheximide cs: counter-screen hit for Shiga toxin inhibitors, cycloheximide; cell reporter, cycloheximide protein synthesis inhibition counterscreen; max response, %; hit rate 12% among 300,000; in the data active = max response mostly above about 13%, no sharp cut-off; inactive = mostly below about 14%; note: read at 38.3 µM for the half of the compounds with a filed dose; 0% is about no effect
Shiga inhibitor: inhibitors of Shiga toxin in Vero cells; Vero cells, Shiga toxin protein synthesis inhibition reporter; inhibition, % at 38.7 µM; hit rate 9.2% among 290,000; in the data active = inhibition mostly above about 28%, no sharp cut-off; inactive = mostly below about 43%; note: 0% is about no effect
LASV entry inh: Lassa virus entry inhibition. Lassa virus pseudotype entry inhibition, cell reporter. Potency, µM (highest dose often 37.9 µM), for inactives: at the top dose activity change, negative = inhibition, most hits filed as inhibitors. hit rate 1.2% among 300,000; calls by dose curve; tested in HEK293 cells; note: potency is the fitted concentration of half-maximal effect; % is set by controls: 0 for no effect and ±100 for the full control effect; nearly all actives have a fitted effect of over 50% in size
Marburg entry inh: Marburg virus entry inhibition | Marburg virus pseudotyped entry inhibition, cell reporter | Potency, µM (top dose mostly 37.8 µM), without a hit: at the highest dose activity change, negative = inhibition, most hits filed as inhibitors | hit rate 1.8% among 300,000 | AID 540276; calls by dose curve; tested in HEK293 cells; note: potency is the fitted concentration of half-maximal effect; % is set by controls: 0 for no effect and ±100 for the full control effect
AMA1-RON2 inh: disrupts binding of P. falciparum AMA1 to RON2. AlphaScreen AMA1-biotinylated RON2 peptide binding. Potency, µM (series often up to 58.2 µM), inactives show at the highest dose activity change, negative = inhibition, usual class: inhibitors. hit rate 0.2% among 360,000. AID 720542; active = well fitted inhibition curve with a large enough effect; inconclusive = small, poorly fitted or top-dose-only effect; inactive = no such curve, though single readings can be large or run the other way;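 note: potency is the fitted concentration of half-maximal effect; 0% = vehicle wells and -100% = peptide control; nearly all actives have a fitted effect of over 45% in size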
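AMA1 (3D7) with his tag at 25 nM final met compounds first, then biotinylated RON2 peptide at 25 nM; detection used donor plus acceptor beads, 10 µg/mL apiece, read by AlphaScreen after 30 min at room temperature.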
* marks the source's active call; other numbers are inactive results; ? = inconclusive; nt = no result given; [ ] = another dose, or the depositor's remark. Only a selection was taken, and hits are over-represented in it overall.

SMILES	Cycloheximide cs	Shiga inhibitor	LASV entry inh	Marburg entry inh	AMA1-RON2 inh
N#Cc1ccc(/C=C/C(=O)c2ccccc2)cc1	20*	47*	nt	nt	-5%
CCN(CC)C(=O)CSc1ncccc1-c1nc2ccccc2[nH]1	17*	27	25%[46.1 µM]	20%[46.1 µM]	-2%
CC(=O)Nc1ccc(NC(=O)CN(c2cc(Cl)ccc2Cl)S(C)(=O)=O)cc1	-2	-11	nt	nt	-5%
CCN(CC)CCN(Cc1cc2ccc(C)cc2[nH]c1=O)C(=O)NC1CCCCC1	-3	29	1%	?	9%
O=C(O)c1ccc(COc2ccc(/C=N/NC(=O)c3cccs3)cc2)cc1	73	113	?	2%	21%
O=C(CCc1nnc(C2(c3ccc(Cl)cc3)CCC2)o1)N1CCCC1	25*	75*	nt	nt	-4%
CCN(CC)CCOC(=O)C1(c2ccccc2)CCCC1	3	-3	0%	-28%	-5%
Cc1ccccc1N=Nc1c(C)[nH]n(-c2ccccc2)c1=O	-4	8	3%	15%[46.1 µM]	-19%
Cc1nn(C)cc1C(N)=O	-2	-13	0%	-14%[46.1 µM]	-3%
CC(=CC[Si](C)(C)C)CCC=O	nt	nt	?	-25%[14.2 µM]	nt
COc1ccc(-c2oc3ncnc(N)c3c2-c2ccc(NC(=O)Nc3cc(C(F)(F)F)ccc3F)cc2)cc1	nt	nt	11µM*	nt	nt
CCc1nc(SCc2ccccc2C#N)n[nH]1	-2	2	9%	7%	5%
Cc1cccc(NC(=S)N(Cc2cccs2)Cc2cc3cc(C)ccc3[nH]c2=O)c1	-2	-7	-12%	?	6%
OCCN(Cc1cccnc1)Cc1ccccn1	nt	nt	17%[46.1 µM]	-2%	14µM*
CC12CN(C(=S)Nc3ccccc3)CC(C)(CN(C(=S)Nc3ccccc3)C1)C2=O	13	-12	0%	1%[46.1 µM]	5%
CCCNC(=O)C1(C)CCN(C(=O)c2cc(F)cc(F)c2)C1 (stereo not given)	nt	nt	nt	nt	5%
CC(C)N1C(=O)S/C(=C/c2ccccc2OCc2ccc(C(=O)O)cc2)C1=O	20	32*	11%[46.1 µM]	-7%[46.1 µM]	-10%
O=C1c2[nH]nc(-c3ccccc3O)c2C(c2ccccc2)N1Cc1ccco1 (stereo not given)	-1	-5	1.5µM*	?	51%
COC(=O)c1c(C)[nH]c(C(=O)/C=C/c2ccccc2Cl)c1C	61*	105*	nt	nt	2%
CCN(CC)c1ccc(S(=O)(=O)N2CCOCC2)cc1NC(=O)COC(=O)/C=C/c1ccc(C)o1	nt	nt	?	?	-24%
C/C(=N\NC(=O)c1c(C)nc2ccccn12)c1ccco1	32*	42*	0%	16%[46.1 µM]	5%
CC(C)CNC(=O)CCCc1ccccc1	43*	35*	?	1%	-1%
Cc1cccc(-n2ccc(=O)c(C(=O)Nc3ccc(S(=O)(=O)Nc4onc(C)c4C)cc3)n2)c1	-4	-10	7%[46.1 µM]	0%[46.1 µM]	-6%
COc1ccc(N=Cc2c(O)[nH]c3ccccc23)cc1	37*	40*	?	?	-12%
COc1ccc(-c2noc(CCC(=O)Nc3cc(Cl)c(OC)cc3OC)n2)cc1	41*	46*	-4%	?	-4%
SMILES	Cycloheximide cs	Shiga inhibitor	LASV entry inh	Marburg entry inh	AMA1-RON2 inh
O=C(NNC(=O)c1ccccc1O)c1ccco1	27*	97*	26%[46.1 µM]	?	44%
COc1cccc(/C=C2\CCCCC2=O)c1	16*	38	?	-13%	-8%
Cc1ccc(Nc2cc(C)nc(N3CCOCC3)n2)cc1	26*	81*	23%	5.6µM*	-12%
COc1cccc(C(C)(O)c2nc(-c3cccc(C#N)c3)cs2)c1 (stereo not given)	nt	nt	nt	nt	4%
CN(C)/C=C/C(=O)c1ccc(S(=O)(=O)c2ccccc2)cc1	10	34	11%	-1%[46.1 µM]	-2%
COc1cccc(CN2CCC2(C)C(=O)NCCc2ccccn2)c1OC (stereo not given)	nt	nt	nt	nt	81%
COc1ccc(OC)c(CCNC(=O)c2cc3c(=O)oc4ccc(C)cc4c3s2)c1	nt	nt	10%[46.1 µM]	-28%[46.1 µM]	nt
O=C(O)CC1(CC(=O)Nc2ccc3c(c2)OCCCO3)CCCCC1	2	3	4%	8%[46.1 µM]	11%
N/C(=N\OC(=O)c1ccco1)c1cccc([N+](=O)[O-])c1	48*	121*	17%	11%[14.2 µM]	-16%
CCOC(=O)c1[nH]c(C)c(C(=O)Nc2ccc(C)c(C)c2)c1C	15*	13	nt	nt	-4%
COc1cccc(OC)c1C(=O)NNC(=O)c1cccnc1	18*	-15	?	4%	-8%
C=CCOc1ccc(/C=N/NC(=O)C(=O)Nc2ccccn2)cc1OC	12*	31	-21%	-1%	11%
CCCOc1ccc(CSc2n[nH]c(C)n2)cc1	32*	55*	?	?	-9%
O=C(NC(=S)Nc1cccc([N+](=O)[O-])c1)C1CCCC1	34*	52*	-13%[46.1 µM]	18%[46.1 µM]	-9%
COc1cccc(NC(=O)c2cccc(OC)c2OC)c1	70*	125*	?	-27%	12%
COc1ccc(NS(=O)(=O)c2ccc(C)c(NC(=O)NC3CCCCC3)c2)cc1	8	21	10µM*	?	-3%
Cc1ccc(C(=O)NCC(c2ccco2)S(=O)(=O)c2ccc(Cl)cc2)cc1C (stereo not given)	nt	nt	-2%[46.1 µM]	nt	nt
O=c1[nH]c2ccc(NC(=S)Nc3ccc(Cl)cc3)cc2[nH]1	-4	-2	-4%	-8%	-8%
O=C(/C=C/c1ccco1)Nc1cccc(C(=O)Nc2ccccc2C(=O)O)c1	-1	-6	nt	nt	-1%
CC(C)(C)c1cc(CP(=O)(c2ccccc2)c2ccccc2)cc(C(C)(C)C)c1O	13*	nt	nt	nt	-3%
CC(=O)N1c2ccc(S(=O)(=O)N3CCC(C(=O)Nc4cccc(C(F)(F)F)c4)CC3)cc2CC1C (stereo not given)	-2	11	nt	nt	0%
CCOC(=O)c1cc2cc3ccccc3cc2[nH]1	54*	150*	?	?	36%
COc1cccc(CN2CCC2(C)C(=O)Nc2cnc3ccccc3c2)c1F (stereo not given)	nt	nt	nt	nt	-17%
CCCCNC(=O)C1(C)CCN1Cc1cccc2c(OC)cc(C(=O)OCC)cc12 (stereo not given)	nt	nt	nt	nt	-8%
O=C1CC2(CCOCC2)Oc2ccc3ccccc3c21	nt	nt	nt	nt	-2%
SMILES	Cycloheximide cs	Shiga inhibitor	LASV entry inh	Marburg entry inh	AMA1-RON2 inh
O=[N+]([O-])c1ccc(N2CCN(Cc3ccccc3)CC2)s1	-3	-12	1%[46.1 µM]	16%[46.1 µM]	5%
COc1cc(-c2c(C#N)c(N)nc3c2c(C)nn3-c2ccc(C)c(C)c2)cc(OC)c1OC	10	12	?	21µM*	0%
CCn1c(C)nnc1SCC(=O)Nc1ccc2c(c1)OCCO2	13*	26	2%	?	-3%
C/C(CC(=O)Nc1cc(Cl)ccc1Cl)=N\NC(=O)c1ccco1	51*	83*	-4%	-23%	92%
CCc1ccc(Oc2c(C(F)(F)F)oc3c(CN4CCCC(C)C4)c(O)ccc3c2=O)cc1 (stereo not given)	nt	nt	27%[46.1 µM]	-5%[46.1 µM]	nt
O=C(O)c1ccccc1NC(=S)NC(=O)c1sc2ccccc2c1Cl	18	38	nt	nt	8%
CN(C)S(=O)(=O)c1ccc(C(=O)NCCc2ccco2)cc1	25*	63*	23%	3%	-19%
CCn1cc(CNC(=O)NC2CCCCC2)c(C)n1	19*	65*	13%	?	10%[2.32 µM]
CCCCNC(=O)C1C(c2ccc(OC)cc2)=Nc2ccccc2N1C(=O)Cc1cc(OC)cc(OC)c1 (stereo not given)	nt	nt	nt	nt	-10%

Screening data deposited in PubChem by National Center for Advancing Translational Sciences (NCATS).
